SKKanGAS inh – blocks kanamycin growth of S. pyogenes SKKanGAS strain; 1.3% of 300,000 active; BacTiter-Glo, 6 h; inhibition, % at 7.5 µM; AID 1662;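 active = mean replicate score, as percent of positive control median, at least 50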;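 note: strain carries kanamycin resistance gene driven by streptokinase promoter and grows in 40 µg/ml kanamycin; loss of luminescence reflects streptokinase promoter inhibition or plain growth inhibition; 0% = median of DMSO wells and 100% = positive control at its reference dose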
Platelet DG rel – modulates dense granule release in human platelets; human platelet-rich plasma, SFLLRN dense granule ATP release, luminescence; inhibition, %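 (compounds screened at 7.5 µM in platelet-rich plasma)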; 0.22% of 300,000 active; AID 1663;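 active = mean replicate score, as percent of positive control, at or above 50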
Rtt109 HAT inh – blocks Candida albicans Rtt109/Vps75 acetyltransferase activity; inhibition, % at 34.9 µM; purified Rtt109/Vps75, ThioGlo CoA-SH fluorescence, 4 h; 0.16% of 330,000 active; AID 540336;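 active = inhibition of at least 50% in every replicate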
Target sequence (Q5AAJ8 whole entry, looked up): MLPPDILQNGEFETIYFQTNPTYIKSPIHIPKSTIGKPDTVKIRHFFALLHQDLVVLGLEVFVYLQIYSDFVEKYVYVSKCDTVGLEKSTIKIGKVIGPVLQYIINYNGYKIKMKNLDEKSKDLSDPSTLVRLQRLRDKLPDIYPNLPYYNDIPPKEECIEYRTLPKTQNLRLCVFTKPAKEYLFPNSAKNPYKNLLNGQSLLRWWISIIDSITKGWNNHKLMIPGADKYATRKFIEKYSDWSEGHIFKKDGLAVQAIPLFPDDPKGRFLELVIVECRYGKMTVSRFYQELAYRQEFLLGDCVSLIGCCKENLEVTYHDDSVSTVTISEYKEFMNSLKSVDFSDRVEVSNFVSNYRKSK
WT yeast gro inh – growth inhibition of WT yeast, mitochondrial fusion screen; inhibition, % at 10 µM; 2.1% of 190,000 active; mitochondrial fusion phenotypic screen, WT strain; in the data active = inhibition above about 58%; tested in S. cerevisiae
PHOSPHO1 inh – blocks human PHOSPHO1 phosphatase activity | inhibition, % at 13.3 µM | recombinant PHOSPHO1, absorbance phosphatase assay | 1.1% of 290,000 active | Q8TCT1; in the data active = inhibition above about 60%
Target sequence (Q8TCT1 whole entry, looked up): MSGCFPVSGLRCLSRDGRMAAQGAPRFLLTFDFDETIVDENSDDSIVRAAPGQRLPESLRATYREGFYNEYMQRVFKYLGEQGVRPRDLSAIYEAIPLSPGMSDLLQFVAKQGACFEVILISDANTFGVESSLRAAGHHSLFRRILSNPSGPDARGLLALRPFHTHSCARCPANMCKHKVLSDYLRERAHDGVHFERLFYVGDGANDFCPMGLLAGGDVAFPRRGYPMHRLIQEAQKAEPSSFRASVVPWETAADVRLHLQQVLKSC
TPT1 inhibitor – blocks Candida albicans tRNA 2'-phosphotransferase; recombinant caTPT1, FP RNA substrate dephosphorylation; inhibition, % at 5 µM; 0.81% of 300,000 active;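 active = inhibition above the mean of all tested compounds plus 3 SD, set per screening campaign, cut at about 24% in these data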;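 note: plate controls were DMSO alone for no effect and ferristatin control at 100 nM for full effect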
* hit, by the source's call; u = inconclusive; x = not tested or not shown. Compounds with a hit are over-represented: about 3.9% of the library has one in this group of screens.

SMILES | SKKanGAS inh | Platelet DG rel | Rtt109 HAT inh | WT yeast gro inh | PHOSPHO1 inh | TPT1 inhibitor
CCN1C[C@@H]2[C@@H]3C(=O)N(C)C(=O)[C@@H]3[C@](Cc3ccccc3)(C(=O)OC)N2C1=NC1CCCCC1 | x | x | -6.3 | x | x | x
O=C(CC(c1ccccc1)c1ccccc1)N1CCN(c2ccccn2)CC1 | 4.0 | -4.2 | -6.0 | 8.3 | 65.6* | -3.0
CC1CCCN(S(=O)(=O)c2ccc(NC(=O)C3CCN(C(=O)C(C)(C)C)CC3)cc2)C1 (centres undefined) | x | x | -6.0 | x | x | x
O=C1/C(=C/c2cccc([N+](=O)[O-])c2)Oc2cc(O)ccc21 | 9.1 | 1.3 | -16.7 | x | 28.0 | 21.8
COc1ccc(NC(=O)c2ccc(N3C(=O)C4CC=C(C)CC4C3=O)cc2)c(OC)c1 (centres undefined) | -0.5 | -1.1 | -4.4 | x | 15.6 | -2.7
CCn1c(SCC(=O)NC2(C#N)CCCCC2)nc2ccccc2c1=O | 21.1 | 4.9 | 7.4 | x | x | 1.1
CC(=O)Oc1c(Cl)cc(Cl)cc1/C=C/c1ccc2ccccc2n1 | -14.4 | -4.5 | 5.6 | 83.0* | -7.4 | 6.2
Cc1ccc(C2CC(=O)N3CN(Cc4ccco4)CSC3=C2C#N)cc1 (centres undefined) | -3.1 | 10.1 | 2.8 | -6.9 | 75.9* | 2.2
C=C(C)C1Cc2c(C)nn(-c3ccccn3)c2C1 (centres undefined) | 15.7 | -59.3 | -4.5 | 66.2* | 24.6 | -0.1
Cc1nc(SCc2nc3ccc(Br)cc3[nH]2)c2oc3ccccc3c2n1 | x | x | 0.2 | x | x | x
CCOC(=O)C1=C(c2cccc(Oc3ccccc3)c2)NC(=S)NC1C (centres undefined) | 6.6 | 2.5 | 2.8 | 64.2* | 15.5 | -0.6
c1ccc(CN2CCN(C(c3ccccc3)c3ccccc3)CC2)cc1 | -21.6 | -4.6 | 3.8 | x | -16.1 | -3.1
O=C(Cn1nc(C(F)F)cc1C(F)F)NNC(=S)Nc1ccc(F)cc1 | 6.5 | 1.0 | -12.9 | -10.7 | 73.3* | -2.1
COc1ccc(C(=O)N=C2SC3CS(=O)(=O)CC3N2c2ccc(C(C)=O)cc2)cc1 (centres undefined) | 3.5 | -4.7 | 5.5 | x | 45.3 | 0.6
Cc1cc(C)c(NC(=O)COC(=O)Cc2cccs2)c(C)c1 | -0.2 | 2.3 | 3.4 | x | x | 2.4
Cc1ccc2nc(C)c(CN3CCN(c4ccc([N+](=O)[O-])cc4Cl)CC3)n2c1 | 7.2 | 4.0 | 2.5 | x | 18.7 | -0.7
Cc1[nH][nH]c(=O)c1C(c1ccc(-c2ccc(Cl)cc2Cl)o1)c1c(C)[nH][nH]c1=O | x | x | x | 12.7 | 64.2* | x
Cc1cc(C)cc(N(CC(=O)NC(C)C)C(=O)CCC(=O)Nc2ccccn2)c1 | 6.3 | 3.9 | 10.2 | x | 26.5 | -2.4
O=C(COc1ccc([N+](=O)[O-])cc1)Nc1nc(-c2ccccn2)cs1 | 57.2* | -2.5 | -0.6 | x | x | 14.9
C=C(C)COc1ccc(-c2[nH]ncc2Oc2ccc(OC)cc2)c(O)c1 | 55.7* | 0.3 | 17.2 | x | 17.1 | -1.2
COc1cc(C2CC(=O)Nc3cc(C)c(C)cc32)cc(OC)c1OC (centres undefined) | 6.2 | -12.2 | 8.7 | -3.9 | 6.5 | -2.5
N#CC1=C2SCN(Cc3ccco3)CN2C(=O)CC1c1c(F)cccc1Cl (centres undefined) | 17.1 | -2.4 | -1.2 | 11.9 | 78.6* | 3.7
CC1(c2ccccc2)CC(C)(C)N2C(=O)/C(=C3\SC(=S)NC3=O)c3cccc1c32 (centres undefined) | 113.9* | -12.8 | 10.4 | 61.1* | 6.0 | -2.6
Oc1ccc(N=Nc2n[nH]c(-c3ccccc3)n2)cc1 | 2.6 | 24.3 | 7.2 | 9.2 | -1.1 | 7.4
COCCN(CC(=O)Nc1cccc(C)c1C)C(=O)Cc1ccsc1 | x | x | -0.7 | x | x | x
SMILES | SKKanGAS inh | Platelet DG rel | Rtt109 HAT inh | WT yeast gro inh | PHOSPHO1 inh | TPT1 inhibitor
O=C(CN1C(=O)NC2(CCCCC2)C1=O)Nc1cccc(S(=O)(=O)N2CCCC2)c1 | x | x | -1.4 | x | x | x
O=C(CSc1nnc(-c2ccncc2)o1)N1CCCCCC1 | 2.0 | 1.7 | 1.0 | -2.4 | 67.6* | x
O=C(O)/C=C/C(=O)Nc1ccc(S(=O)(=O)N2CCCC2)cc1 | 4.2 | -4.7 | 63.7* | -10.4 | -17.9 | 0.2
C=CCn1c(NC(=O)c2ccc(Br)o2)c(C(=O)OCC)sc1=S | 7.2 | 0.7 | -3.3 | -17.4 | 85.4* | 1.6
O=c1nc(-c2ccccc2)c2cc(SC(F)F)ccc2[nH]1 | 6.9 | -4.4 | -7.4 | x | x | -4.8
CC1CCc2c(sc(NC(=O)COC(=O)C3CCCO3)c2C#N)C1 (centres undefined) | -12.8 | -10.8 | -5.0 | 19.3 | 53.0 | -5.0
O=C(Nc1ccccc1)OCc1cc(-c2ccccc2Cl)on1 | 8.2 | 52.2* | 5.9 | 12.9 | 8.0 | 3.4
O=C(COc1cccc2cccnc12)N/N=C/c1ccccc1O | 99.1* | -1.6 | -4.7 | x | 11.6 | -4.3
Oc1ccccc1Nc1nc(NCc2ccccc2)c2ccccc2n1 | 2.6 | -5.2 | 2.7 | 86.0* | 23.9 | -2.1
CS(=O)(=O)Cc1ccc(C(=O)NC2CCSc3ccccc32)cc1 (centres undefined) | 4.5 | 4.3 | -3.2 | x | 32.0 | 1.3
CCN(CC)CCNC(=O)Cn1nc(Cc2ccccc2)c2ccccc2c1=O | 4.9 | -0.3 | -5.6 | 59.9* | 3.6 | -3.4
Cc1c(CN2CCC(CO)(CCOc3ccccc3)CC2)[nH]c2c(Cl)cccc12 | 3.5 | 0.8 | 27.4 | 92.9* | 10.2 | -4.7
O=C(CCN1C(=O)S/C(=C\c2ccccc2)C1=O)N1CCOCC1 | -4.5 | -5.1 | -0.8 | x | x | 0.3
Cc1cccc(N2CCN(Cc3cc(=O)n4ccsc4n3)CC2)c1C | 6.2 | 0.6 | -1.6 | 30.3 | 26.2 | -3.7
CC(=O)N1CCc2cc(S(=O)(=O)CCC(=O)NCCc3ccc(Cl)cc3)ccc21 | 3.4 | -1.6 | 5.0 | x | 64.9* | -0.7
COc1cnc(-c2ccccn2)nc1Sc1ccc(Cl)cc1 | u | 1.7 | 5.2 | 2.9 | 16.9 | 0.7
COc1ccc(N2C(=O)CC(Sc3ncn[nH]3)C2=O)c(OC)c1 (centres undefined) | -0.1 | 8.2 | 0.6 | -3.3 | 92.2* | -1.8
COc1ccc(C(C)C)cc1S(=O)(=O)N1CCN(c2ccccc2)CC1 | 17.7 | -2.5 | -5.3 | 66.2* | 5.3 | 0.0
CN(C(=O)c1cccc(NC(=O)Cc2ccc(NC(=O)C3CCCN(C(=O)CCc4ccccc4)C3)cc2)c1)C1CCCCC1 (centres undefined) | x | x | -2.6 | x | x | x
COCCNC(=S)NN=C1CCCCC1 | 1.9 | 2.2 | -4.6 | -9.3 | 21.9 | 0.1
Cc1ccc(NC(=S)NNC(=O)Cn2nc([N+](=O)[O-])cc2C)cc1 | -14.0 | 0.9 | -1.6 | -7.8 | 96.2* | 0.3
Cc1ccc2nc(SCC(=O)NCCCN3CCCC3=O)[nH]c2c1 | x | x | 2.9 | x | x | x
O=c1[nH]cnc2sc3c(c12)CCC3 | -6.7 | -4.5 | -2.4 | x | 15.7 | 3.7
c1csc(-c2nc(CN3CCSCC3)cs2)c1 | 5.4 | 15.5 | -1.0 | x | 41.2 | -1.9
CSCCC(NS(=O)(=O)c1ccc(C)cc1)C(=O)N1CC=C(c2ccccc2)CC1 (centres undefined) | 2.5 | x | -17.9 | x | x | 3.4
CC[C@H]1OC(=O)[C@H](C)[C@@H](O[C@H]2C[C@@](C)(OC)[C@@H](O)[C@H](C)O2)[C@H](C)[C@@H](O[C@@H]2O[C@H](C)C[C@H](N(C)C)[C@H]2O)[C@](C)(O)C[C@@H](C)C(=O)[C@H](C)[C@@H](O)[C@]1(C)O | 101.7* | -0.3 | 9.9 | x | 25.4 | -3.2
COc1cc(CNC(C)(C)CO)cc(Br)c1OCc1ccc(Cl)cc1Cl | 0.8 | -0.7 | 29.0 | 93.8* | -6.9 | -0.3
C[C@H](CO)N1C[C@H](C)[C@@H](CN(C)C(=O)Nc2ccccc2)Oc2ccc(NC(=O)Cn3cnnn3)cc2C1=O | x | x | -4.9 | x | x | x
